Results taken from PubChem BioAssay (NCI).
This is part of a sample that, as a whole, favours compounds with a hit. Of some 79,000 tested, about 15% had one in any assay. A number with no mark means an inactive call. Calls of active or inactive are those of the source. Rule as the data show it: active = growth inhibition above about 70%; inactive = the rest.

Tests used:
[1] = NCI Yeast Anticancer Drug Screen. Data for the rad50 strain (AID 155);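 also: 0% = growth of vehicle-only cultures of the same strain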; details: S. cerevisiae rad50 strain growth inhibition; at 50.0 µM; hits give high values
How it was run: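 Genetically altered yeast (DNA repair pathway); compound treatment; growth inhibition vs vehicle ctrl.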

[2] = NCI Yeast Anticancer Drug Screen. Data for the mec2-1 strain (AID 157); details: S. cerevisiae mec2-1 strain, at 50.0 µM, hits give high values
How it was run: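 Each compound was tested on mec2-1 yeast, a strain altered in DNA damage repair or cell cycle control. Growth inhibition is reported relative to vehicle.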

[3] = NCI Yeast Anticancer Drug Screen. Data for the sgs1 mgt1 strain (AID 161);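 also: 0% = growth of cultures given vehicle only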; details: S. cerevisiae sgs1 mgt1 strain, at 50.0 µM, hits give high values
How it was run: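 Inhibition of yeast growth, normalised to vehicle-treated controls, is reported for a strain bearing genetic alterations in DNA damage repair.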

[4] = NCI Yeast Anticancer Drug Screen. Data for the cln2 rad14 strain (AID 165);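 also: 0% = growth equal to vehicle treated cultures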; details: S. cerevisiae cln2 rad14 strain, at 50.0 µM, hits give high values
How it was run: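 Test compounds were added to cln2 rad14 yeast cultures; inhibition of growth was then determined by comparison with vehicle treatment.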

[5] = NCI Yeast Anticancer Drug Screen. Data for the bub3 strain (AID 167); details: S. cerevisiae bub3 mutant strain, at 50.0 µM, hits give high values
How it was run: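 Yeast carrying a defined mutation is treated with each compound, and growth is compared with that of vehicle-exposed cells to give inhibition.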

[6] = NCI Yeast Anticancer Drug Screen. Data for the mlh1 rad18 strain (AID 175); details: S. cerevisiae mlh1 rad18 strain growth inhibition; at 50.0 µM; hits give high values
How it was run: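 Inhibition values reflect reduced growth of mutant yeast versus vehicle-treated controls following compound exposure; the mutations affect DNA damage repair.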

SMILES	growth inhibition [1]	growth inhibition [2]	growth inhibition [3]	growth inhibition [4]	growth inhibition [5]	growth inhibition [6]
CN(C)S(=O)(=O)C(C(=O)Nc1ccccc1)c1ccccc1 (configuration not stated)	-1.15%	13.8%	3%	-34.7%	-5.95%	-10.5%
CCCCCCCCCCCCCC(=O)CC	56.3%	-3.35%	17.9%	19.1%	12.4%	21.9%
Nc1cc(N)nc(S(=O)O)n1	18.9%	2.85%	16.1%	10.7%	19.8%	35.9%
CC(C)Cc1ccc(OC(=O)Nc2ccccc2)cc1	-7.5%	-1.6%	-2.9%	-3.4%	-13.5%	2.05%
Cc1cc2c(c3ccccc13)Cc1ccccc1-2	-5.65%	9.2%	-7%	7.35%	15.4%	-13.8%
CC12CC3CC(C1)CC(NCCO)(C3)C2	-0.8%	-13.7%	-14.3%	-83.7%	-5.45%	-4.35%
Cc1cccc(C2=N/C(=C\c3ccc4c(c3)OC(O)O4)C(=O)O2)c1 (configuration not stated)	-1.9%	6.55%	4.95%	3.55%	7.05%	-16.4%
CCOC(=O)C(CN)c1ccccc1 (configuration not stated)	-9.15%	-9.5%	8.1%	-32.9%	-1.25%	3.6%
O=c1ccocc1OC1OC(CO)C(O)C(O)C1O (configuration not stated)	-3.95%	-26.4%	-21.1%	-1.35%	-32.3%	-23.1%
O=c1c2cc3c(=O)n(O)c(=O)c3cc2c(=O)n1O	12.4%	-18.2%	-9.45%	6.75%	3.25%	-90.4%
Cc1cc(C)c(C(C)(C)O)c(C)c1	8.45%	0%	3.9%	22.4%	-1.65%	1.1%
O=c1[nH]nc(S(=O)(=O)c2ccccc2)c(=O)[nH]1	13.2%	-6.45%	-1.7%	-10.6%	9.3%	-3.2%
COc1cc([C@@H]2c3cc4c(cc3[C@H](OC(=O)CCCC(=O)O)[C@H]3COC(=O)[C@H]23)OCO4)cc(OC)c1OC	26.2%	23.2%	38.5%	32.3%	10.9%	33.6%
O=S(=O)(O)c1cc(O)c(N=NC2S(=O)(=O)OCCOS2(=O)=O)c2ccccc12	7.45%	2.7%	31.2%	-9.2%	16.8%	-4.05%
Cc1ccc(-c2c3nc(c(-c4ccc(C)cc4)c4ccc([nH]4)c(-c4ccc(OCC5COC(C)(C)O5)cc4)c4nc(c(-c5ccc(C)cc5)c5ccc2[nH]5)C=C4)C=C3)cc1 (configuration not stated)	-58.3%	-32.9%	-50.3%	-23.9%	-40.5%	-66.7%
O=C(N/N=C1\CCc2ccccc2C1)N/N=C1\CCc2ccccc2C1	20.4%	17.1%	11.7%	-5.85%	-18.9%	9.6%
C/C(=N\N=C(N)N)c1ccc(NC(=S)Nc2ccccc2)cc1	5.4%	3.85%	26.2%	-19.9%	3.5%	9.5%
CCC(=O)C(C)C(=O)CCC(=O)Nc1cc(Cl)ccc1Cl (configuration not stated)	21.4%	18.5%	18.6%	20.2%	18.1%	19.6%
C[Si](C)(C)c1ccc(C(=O)O)cc1	7.3%	12.6%	-3.35%	3.2%	-18.3%	10.2%
CCOC(=O)COc1cc(C)c2ccc(=O)oc2c1	3.9%	-1.35%	10.8%	8.45%	6.4%	29.1%
O=C1NN(c2ccccc2)CCO1	-2.45%	-3.2%	-5.25%	-18.6%	0.1%	2.15%

SMILES	growth inhibition [1]	growth inhibition [2]	growth inhibition [3]	growth inhibition [4]	growth inhibition [5]	growth inhibition [6]
COC(=O)[C@H]1[C@H]2C[C@@H]3c4[nH]c5cc(OC)ccc5c4CCN3C[C@H]2C[C@@H](OC(=O)c2cc(OC)c(OC)c(OC)c2)[C@@H]1OC	16.5%	-14.2%	-8.9%	-3.65%	25.7%	12.8%
COC(OC)c1cccnc1C	-25.6%	16.8%	-25.1%	6.65%	-23.5%	7.7%
Cc1nc(Nc2ccccc2)sc1C(=O)CC(=O)C(=O)NC12CC3CC(CC(C3)C1)C2	1.3%	8.95%	8.8%	-13.1%	4.4%	-0.7%
CC1C(=O)CCC2C1(C)CCC1C2(C)CCC2(C)C3CC(C)(C)CCC3(C)CCC12C (configuration not stated)	18.4%	-9.05%	17.4%	9.2%	22.9%	16.8%
CCOC(=O)C(Nc1cc([N+](=O)[O-])ccc1C(=O)OC)(OC)C(=O)OCC	13.2%	15.4%	34.1%	0.95%	1.15%	27.4%
Cc1ccc(N=C2OC(=O)c3ccccc32)cc1	-3.8%	-4%	0.1%	-39.5%	9.9%	32.7%
Cc1ccc2cc(C)c(C)cc2c1	30.6%	-3.35%	-10.8%	16.1%	-2.6%	12.8%
CCOC(=S)SCC(=O)c1ccc(Br)cc1	67%	70.5% (active)	66.8%	-7.5%	55.2%	83.5% (active)
CC1c2ccccc2-c2ccccc2N1C(=O)c1cccc(C(=O)N2c3ccccc3-c3ccccc3C2C)n1 (configuration not stated)	26.3%	11.6%	-6.75%	-1.9%	-2.1%	18.1%
Cc1c(Cl)cccc1NC(=O)C1CC(Br)C(Br)CC1C(=O)O (configuration not stated)	1.5%	6.7%	1.5%	-48.5%	9.35%	31.3%
CCOC(=O)C(C)CC(=O)C(C)CC(=O)C(C)C (configuration not stated)	-9.95%	6.1%	-13.3%	-14.2%	-9.75%	-5.05%
CN(C)Cc1[nH]c(=O)[nH]c(=O)c1O	-9.05%	-8.75%	-11.9%	-38.8%	-21.5%	-45.3%
CCOc1ccccc1/C=C1\CCc2ccccc2C1=O	21.6%	34.8%	42.7%	0.4%	49.9%	23%
O=[N+]([O-])c1ccc(C[N+]2(CCC[N+]3(Cc4ccc([N+](=O)[O-])cc4)CCCC3)CCCC2)cc1	-1.6%	-18.2%	-2.1%	10.7%	8.75%	2.3%
CC(=O)OC1C=C(C=O)C(O)(C=O)C2(C)CCCC(C)(C)C12 (configuration not stated)	-20.2%	-29.5%	-18.6%	7.95%	8.65%	-17.6%
N/C(CCOCC/C(N)=N\O)=N/O	16.8%	25.4%	-22.4%	-1.85%	-2.3%	6.5%
O=C(O)c1ccncc1	12.2%	-9.65%	8.1%	46.9%	-2.9%	17.9%
Clc1ccc(-c2nc3ccccc3cc2N2CCCCC2)cc1	26.4%	1.45%	12.3%	-38.5%	-1.15%	-7.7%
COc1ccc(C(=O)N2CCCCC2)cc1	-31.1%	-15.8%	-3.8%	-26.6%	-0.9%	-12.2%
CCOC(=O)/C(C#N)=C/c1ccc(Br)cc1	15.7%	0.8%	0.3%	-4.25%	7.5%	21.3%
Cc1noc(NS(=O)(=O)c2ccc(NC(=S)/N=C/C(C(=O)c3ccccc3)=C(\O)c3ccccc3)cc2)c1C	10.7%	0.55%	18.7%	-7.4%	-5.15%	13.7%
